23 molecules from PubChem BioAssay (NCI) can be followed below.

This is part of a sample that, as a whole, favours compounds with a hit. Of some 79,000 tested, about 15% had one in any assay. Values without a mark were called inactive. Active and inactive are the calls of the source. Rule as the data show it: active = growth inhibition above about 70%; inactive = the rest.

Assay [1] in a line: NCI Yeast Anticancer Drug Screen. Data for the rad50 strain (AID 155).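 Also: 0% = growth of vehicle-only cultures of the same strain.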 The settings on record: S. cerevisiae rad50 strain growth inhibition; at 50.0 µM; hits give high values. The method in brief:
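Relative growth inhibition (compound vs vehicle) was measured in yeast with a defined repair-gene alteration.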

Assay [2] in a line: NCI Yeast Anticancer Drug Screen. Data for the sgs1 mgt1 strain (AID 161).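 Also: 0% = growth of cultures given vehicle only.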 The settings on record: S. cerevisiae sgs1 mgt1 strain, at 50.0 µM, hits give high values. In short, it runs like this:
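Yeast cells carrying a defined DNA-repair defect were exposed to test compounds. Growth inhibition was measured relative to vehicle-treated controls.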

Assay [3] in a line: NCI Yeast Anticancer Drug Screen. Data for the cln2 rad14 strain (AID 165).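 Also: 0% = growth equal to vehicle treated cultures.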 The settings on record: S. cerevisiae cln2 rad14 strain, at 50.0 µM, hits give high values. The method in brief:
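Growth inhibition, relative to vehicle-treated controls, is the read-out. The test organism is a yeast strain with defined genetic alterations, cln2 rad14.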

Assay [4] is described as follows: NCI Yeast Anticancer Drug Screen. Data for the bub3 strain (AID 167). The settings on record: S. cerevisiae bub3 mutant strain, at 50.0 µM, hits give high values. The method in brief:
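Screening used yeast with an engineered genetic alteration affecting cell cycle control. Compound-exposed cultures were compared with vehicle cultures, and reduced growth was taken as inhibition.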

Assay [5] is described as follows: NCI Yeast Anticancer Drug Screen. Data for the mlh1 rad18 strain (AID 175). The settings on record: S. cerevisiae mlh1 rad18 strain growth inhibition; at 50.0 µM; hits give high values. The method in brief: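 Cells of a genetically altered yeast strain, deficient in DNA damage repair, were treated with compound. Their growth was then compared with that of vehicle-treated cultures to give inhibition.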

Assay [6] can be described thus: NCI Yeast Anticancer Drug Screen. Data for the mec2-1 strain (AID 157). The settings on record: S. cerevisiae mec2-1 strain, at 50.0 µM, hits give high values. In short, it runs like this: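 Growth inhibition is read against vehicle-treated controls after compound exposure of the mec2-1 yeast strain, which is defective in DNA damage repair or cell cycle control.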

For `CC(C)/C=C/C1(C(C)C)C(=O)NC(=O)NC1=O`, the growth inhibition in assay [1] was 19.5%; in assay [2], -4.85%; in assay [3] it was 14.1%; in assay [4] it was 3.9%; in assay [5] it was 3.1%.

With `c1cc[c]([Ge]([c]2ccccc2)[c]2ccccc2)cc1`, the growth inhibition in assay [1] was 23.1%; in assay [2] it was 3.05%; in assay [3], 20.3%; in assay [4], -5.15%; in assay [5] it was 14.4%.

For `O=C(NCC(O)CO)c1cc(N(CCCl)CCCl)c([N+](=O)[O-])cc1[N+](=O)[O-]` (stereo not given), the growth inhibition in assay [1] is 3.8%; in assay [2], -10.5%; in assay [3] it was -63.6%; in assay [4], -10.4%; in assay [5], 6.35%.

For the molecule `[C-]#[O+].[C-]#[O+].[C-]#[O+].[C-]#[O+].[C-]#[O+].[C-]#[O+].[Fe].[Fe].c1ccc([P-]c2ccccc2[P-]c2ccccc2)cc1` (stereo not given), the growth inhibition in assay [1] was 8.7%; in assay [2] it was -11.3%; in assay [3], 26.9%; in assay [4], 12.6%; in assay [5], 18.7%.

Take `CN(C)c1ccccc1`: the growth inhibition is 0.35% in assay [1]; 5.35% in assay [2]; -7.4% in assay [3]; 3.1% in assay [4]; 2.65% in assay [5].

For the molecule `COC(=O)CCc1ccc(NP(=O)(Oc2ccccc2)N(CCCl)CCCl)cc1` (stereo not given), the growth inhibition in assay [6] is 20.2%; in assay [2], 23.4%; in assay [3], 35.8%; in assay [4], 12.2%; in assay [5], -8.55%.

Turning to `[Br][Sn]([Br])([CH2][Sn]([Br])([c]1ccccc1)[c]1ccccc1)[c]1ccccc1`, the growth inhibition in assay [5] is 81.7% (active).

For `O=C(c1ccccc1)C1CN(C2CCCC2)C1c1ccccc1` (stereo not given), the growth inhibition in assay [6] is 7.6%; in assay [2], -1.55%; in assay [3], -27.3%; in assay [4], 10.4%; in assay [5], 16.1%.

On to `CN1CCC2(CC1)C(C#N)C(=O)NC(=O)C2C#N` (stereo not given), for which the growth inhibition in assay [6] is 3%; in assay [2] it was 11.7%; in assay [3] it was 22.9%; in assay [4], 9.05%; in assay [5] it was 7.75%.

As to `O=C(Oc1cc(Cl)c(S(=O)(=O)F)cc1Cl)c1ccc([N+](=O)[O-])cc1`, the growth inhibition in assay [6] is 86% (active); in assay [2], 90.2% (active); in assay [3], 64.8%; in assay [4] it was 73.5% (active); in assay [5] it was 89.9% (active).

Turning to `CC[C@@]1(O)C(=O)OCc2c1cc1n(c2=O)Cc2cc3cc(OC)ccc3nc2-1`, the growth inhibition in assay [2] is 86.7% (active); in assay [3], 80.7% (active); in assay [4], 83.6% (active).

Turning to `Cc1ccc2[nH]c(=S)n(-c3cccc(C(F)(F)F)c3)c(=O)c2c1`, the growth inhibition was 21.4% in assay [2], 20.7% in assay [3], 22.6% in assay [4] and 16.5% in assay [5].

`CCC[CH2][Sn]([CH2]CCC)([O]C(=O)CN)[O]C(=O)CN`: the growth inhibition is 17.9% in assay [6]; 35.4% in assay [2]; 22% in assay [3]; 19.1% in assay [4]; 44.1% in assay [5].

As for `CN(CCC(=O)O)C1=Nc2ccc(Cl)cc2C(c2ccccc2)=[N+]([O-])C1`, the growth inhibition in assay [6] was 6.15%; in assay [2], -14.2%; in assay [3], -1.4%; in assay [5], 6.85%.

With `COc1ccc2c(c1)CC(CN1CCC3(CC1)C(=O)N(C)CN3c1ccccc1)O2` (stereo not given), the growth inhibition was 0.95% in assay [6], -19.7% in assay [2], -27.4% in assay [3] and -9.8% in assay [5].

Turning to `c1ccc(N=PNc2ccccc2)cc1` (stereo not given), the growth inhibition was -6.25% in assay [6]; -9.5% in assay [2]; -51.6% in assay [3]; 23% in assay [4]; -13.3% in assay [5].

Consider `CCNc1ccc([N+](=O)[O-])cc1[N+](=O)[O-]`, for which the growth inhibition in assay [6] is 16.9%; in assay [2], 7.45%; in assay [3] it was 4.5%; in assay [4], -6.4%; in assay [5] it was 5.9%.

For `Nc1nc(N)c(N=Nc2ccc([As](=O)(O)O)c(O)c2)c(N)n1`, the growth inhibition is -6.9% in assay [6]; -36% in assay [2]; -18.4% in assay [3]; -43% in assay [4]; -18.1% in assay [5].

With `O=C(Nc1cccc(S(=O)(=O)F)c1)c1cccc([N+](=O)[O-])c1`, the growth inhibition in assay [6] is 94.8% (active); in assay [2], 98.5% (active); in assay [3], 91.7% (active); in assay [4] it was 95.6% (active); in assay [5], 96.8% (active).

With `CCN1C(=O)CC(=O)N(CC)C1=S`, the growth inhibition in assay [6] was -12.4%; in assay [2] it was -8.55%; in assay [3], 12.2%; in assay [4], 8.45%; in assay [5] it was 21.2%.

With `Nc1cc(S(=O)(=O)O)cc2cc(S(=O)(=O)O)c(N=Nc3ccc([As]=O)cc3)c(O)c12` (stereo not given), the growth inhibition in assay [6] was 15.3%; in assay [2], -9.3%; in assay [3], -4.55%; in assay [4], 6.05%; in assay [5] it was -5.3%.

On to `COc1cc(C2(C)CCCCC2)c(OC)cc1C1(C)CCCCC1`, for which the growth inhibition in assay [2] is 23.4%; in assay [3], -69.2%; in assay [4], 2.75%; in assay [5], 9.15%.

For `O=[As](O)(O)c1cccc(Cl)c1`, the growth inhibition in assay [6] was -0.25%; in assay [2], -13.8%; in assay [3] it was 1.85%; in assay [4] it was 1.9%; in assay [5] it was -0.9%.
